# Test results as given in PubChem BioAssay (NCATS).
# Inconclusive results are not listed. A call without a number means that no potency is given here. A number with no mark means an inactive call. The source made the active and inactive calls. Calls come from the whole dose curve; as a rule, active = well fitted inhibition curve with a large enough effect; inconclusive = small, poorly fitted or top-dose-only effect; inactive = no such curve, though single readings can be large or run the other way.
# Test: Primary qHTS for inhibitors of La Crosse Virus (LACV) - induced cell death in SH-SY5Y cells (AID 1508616); note: top concentration of the series differs between compounds
# Details: SH-SY5Y LACV cytopathicity rescue, ATP luminescence, 6 d; series mostly up to 4.29 µM; activity change: at the top concentration
# Excerpt: Assay Provider: Karin Peterson Ph.D.
# National Institute of Allergy and Infection Diseases, National Institute of Health
# La Crosse Virus (LACV) is a California serogroup mosquito-borne arbovirus, family Peribunyaviridae, which is an endemic pathogen in North America and can induce a rare, life-threatening neurological disease in children. LACV was first isolated in the early 1960s, from a summer "rural encephalitis" case in La Crosse, Wisconsin, USA. Since then, LACV encephalitis cases have been found in more than twenty states, with most cases in the Mississippi and Ohio River basins. The life cycle of LACV is maintained between the vector, the eastern tree-hole mosquito Aedes triseriatus, and vertebrate hosts including eastern gray squirrels (Sciurus carolinensis) and chipmunks (Tamiasstriatus grinseus). […] Most LACV infections in humans are asymptomatic or induce mild clinical symptoms of fever, headache, lethargy and vomiting. However, in some cases LACV can cause severe neuroinvasive disease, including encephalitis, meningitis, and meningoencephalitis, requiring hospitalization. To date, there is neither a licensed vaccine nor a Food and Drug Administration (FDA) approved antiviral therapy available to prevent or treat LACV encephalitis. The primary treatment for viral encephalitis is palliative care due to the lack of therapeutics. In the current study, we conducted a screen of 4,096 FDA approved and bioactive small molecules against LACV, by screening for rescue of LACV-induced cell death in SH-SY5Y cells.
# LACV-induced cytopathicity assay
# SEQUENCE No. (1,2, 3, etc.); […] (e.g., Cells, Incubation, Reagent, etc.); VALUE and DESCRIPTION.
# 1. Reagent; 2 uL; Cell solution.
# 3. Compounds; 23nL; Compound library
# 4. Reagent; 12 uL; LACV virus
# 6. Reagent; 24 uL; ATPLite (PerkinElmer)
# 7. Time; 5 min; Room temperature
# 8. Detection; Luminescence; View
# NOTES (numbers refer to sequence above)
# 1. Seed 6000 SH-SY5Y cells (ATCC CRL-2266) in 2 microL/well media (DMEM/F12 10% FBS, 1x L-Glutamine, 1x Pyruvate, 1x NEAA, 1x Pen/Strep) in 384-well assay plates (tissue culture treated, white, solid bottom).
# 2. Incubate at 37 degrees C with 5% CO2 for 24 hr.
# 3. Dispense 23 nL/well compounds in DMSO via pin transfer.
# 4. Dispense 12 microL/well of LACV (LACV/human/1978) in media at 0.01 MOI.
# 5. Incubate at for 6 days at 37C 5% CO2
# 6. Dispense 24 microL/well of ATPLite 1step Luminescence assay system (PerkinElmer).
# 7. Incubate for 5 min at room temperature.
# 8. Read luminescence signal (Viewlux plate reader, PerkinElmer). Data was normalized with DMSO control wells containing LACV as 0%, and DMSO control wells without virus as 100%.
Structure (SMILES),Potency,activity change [%]
COc1nc(C)nc(Cl)c1NC1=NCCN1,inactive,
CCOC(=O)Nc1ccc(NCc2ccc(F)cc2)nc1N,inactive,
OCCN(CCO)c1nc(N2CCCCC2)c2nc(N(CCO)CCO)nc(N3CCCCC3)c2n1,inactive,
NC(=O)OCC(COC(N)=O)c1ccccc1,inactive,
CN(Cc1cnc2nc(N)nc(N)c2n1)c1ccc(C(=O)N[C@@H](CCC(=O)O)C(=O)O)cc1,inactive,
CC#C[C@]1(O)CC[C@H]2[C@@H]3CCC4=CC(=O)CCC4=C3[C@@H](c3ccc(N(C)C)cc3)C[C@@]21C,inactive,
CC(C)(C)C(=O)Oc1ccc(S(=O)(=O)Nc2ccccc2C(=O)NCC(=O)O)cc1,,-7.48
CCOC(=O)c1ncn2c1CN(C)C(=O)c1cc(F)ccc1-2,inactive,
COc1ccccc1N1CCN(CC(O)COc2cccc3ccccc23)CC1 (stereo not given),inactive,
Cn1c(=O)c2[nH]cnc2n(C)c1=O,inactive,
Cc1cc(C(C)(C)C)c(O)c(C)c1CC1=NCCN1,inactive,
NC(=O)NO,inactive,
CN1CCN(CCCN2c3ccccc3Sc3ccc(Cl)cc32)CC1,inactive,
CN(CCOc1ccc(NS(C)(=O)=O)cc1)CCc1ccc(NS(C)(=O)=O)cc1,,14.4
CCN1CCCC1CNC(=O)c1cc(S(=O)(=O)CC)c(N)cc1OC (stereo not given),inactive,
CC(C)Cc1ccc(C(C)C(=O)O)cc1 (stereo not given),inactive,
Cc1cn([C@H]2C=C[C@@H](CO)O2)c(=O)[nH]c1=O,inactive,
CCC1(C)CC(=O)NC1=O (stereo not given),inactive,
CCCNCC(O)COc1ccccc1C(=O)CCc1ccccc1 (stereo not given),,-7.52
CC(C)NCC(O)c1ccc(O)c(O)c1 (stereo not given),inactive,

Structure (SMILES),Potency,activity change [%]
CN1CCN(C2=Nc3cc(Cl)ccc3Nc3ccccc32)CC1,inactive,
O=C(c1ccc(OCCN2CCCCC2)cc1)c1c(-c2ccc(O)cc2)sc2cc(O)ccc12,inactive,
C[C@](N)(Cc1ccc(O)c(O)c1)C(=O)O,inactive,
COc1cc2nc(N3CCN(C(=O)c4ccco4)CC3)nc(N)c2cc1OC,inactive,
CS(=O)(=O)Nc1ccc([N+](=O)[O-])cc1Oc1ccccc1,inactive,
CN1CCC(=C2c3ccccc3C=Cc3ccccc32)CC1,,20.4
CN(C)CCC=C1c2ccccc2C=Cc2ccccc21,inactive,
COc1ccc(C2CNC(=O)C2)cc1OC1CCCC1 (stereo not given),inactive,
Nc1c2c(nc3ccccc13)CCCC2,inactive,
CC(=O)OCC(CCn1cnc2cnc(N)nc21)COC(C)=O,,14.1
Cc1cnc(C(=O)NCCc2ccc(S(=O)(=O)NC(=O)NC3CCCCC3)cc2)cn1,inactive,
O=C(C1CCCCC1)N1CC(=O)N2CCc3ccccc3C2C1 (stereo not given),inactive,
NCCCCCC(=O)O,inactive,
Cc1cn([C@H]2C[C@H](N=[N+]=[N-])[C@@H](CO)O2)c(=O)[nH]c1=O,inactive,
COc1cc2nc(N3CCN(C(=O)C4COc5ccccc5O4)CC3)nc(N)c2cc1OC (stereo not given),inactive,
CS(=O)(=O)CCNCc1ccc(-c2ccc3ncnc(Nc4ccc(OCc5cccc(F)c5)c(Cl)c4)c3c2)o1,,58.6
CN1CCC(=C2c3ccccc3CC(=O)c3sccc32)CC1,inactive,
CN(C)C(=N)N=C(N)N,,-3.12
C[C@H]1c2cccc(O)c2C(O)=C2C(=O)[C@]3(O)C(O)=C(C(N)=O)C(=O)[C@@H](N(C)C)[C@@H]3[C@@H](O)[C@@H]21,inactive,
CC(C)C(=O)Nc1ccc([N+](=O)[O-])c(C(F)(F)F)c1,inactive,
